Source: PubChem BioAssay
Shown are actives, neighbours in structure and some others; about 22% of the full set was active somewhere.
E-sel TNF inh – E-selectin induction blockers in HUVEC – imaging, immunofluorescence, high content, primary screen; HUVEC TNFa-induced E-selectin immunofluorescence; inhibition, % at 2 µM; 120,000 tested, 0.71% active; AID 1246, 2008;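 active means inhibition above the batch mean plus 3 SD, and confirmed as a hit on visual image review, cut at about 43% in these data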;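 further: 0% = TNF-stimulated DMSO wells and 100% = unstimulated control wells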
CYP2C19 activ – human CYP2C19 activators, primary screen, biochemical, luminescence | AID 1025, 2008 | 96,000 tested, under 10 active | Cytochrome P450 2C19 (Homo sapiens), P33261 | recombinant CYP2C19, luciferin-H EGE luminescence; stronger effect = higher value; 0 = fully inhibited enzyme, 1 = untreated enzyme | activation factor at 5 µM;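 active means activation factor of at least 2 at 5 µM in the primary screen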;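 further: 0 = wells with 2.5 mM tranylcypromine and 1 = vehicle-only wells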
CYP2C19 inh – blockers of cytochrome P450 2C19 activity – biochemical, luminescence, ADME assay, primary screen; P33261; CYP2C19 Supersomes, luciferin-H EGE luminescence, 30 min; inhibition, % at 5 µM; 96,000 tested, 21% active;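 active means CYP2C19 inhibition above a set limit at 5 µM in the primary screen, cut at about 50% in these data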;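 further: plate controls were negative control wells for no effect and 2.5 mM tranylcypromine positive control for full effect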
cytoskel mod – modifiers of F-actin cytoskeleton organization, primary screen, imaging, HUVEC, phalloidin staining, high-content imaging | HUVEC TNFa F-actin phalloidin imaging | 91,000 tested, 0.18% active | AID 836, 2007 | inhibition, % at 2 µM;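 active means inhibition above the batch mean plus 3 SD and confirmed as a hit by visual image inspection, cut at about 30% in these data, passing the limit was not always enough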
CYP2C9 activ – human CYP2C9 activators, primary screen, biochemical, luminescence; Cytochrome P450 2C9 (Homo sapiens), P11712; recombinant CYP2C9, luciferin-H conversion; stronger effect = higher value; factor 1 = untreated enzyme, 0 = blocked; AID 1024, 2008; activation factor at 5 µM; 96,000 tested, 1.4% active;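 active means activation factor of 2 or more for CYP2C9 at a 5 µM dose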;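 further: 0 = sulfaphenazole-blocked wells and 1 = vehicle-only wells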
Target sequence (P11712 whole entry, looked up): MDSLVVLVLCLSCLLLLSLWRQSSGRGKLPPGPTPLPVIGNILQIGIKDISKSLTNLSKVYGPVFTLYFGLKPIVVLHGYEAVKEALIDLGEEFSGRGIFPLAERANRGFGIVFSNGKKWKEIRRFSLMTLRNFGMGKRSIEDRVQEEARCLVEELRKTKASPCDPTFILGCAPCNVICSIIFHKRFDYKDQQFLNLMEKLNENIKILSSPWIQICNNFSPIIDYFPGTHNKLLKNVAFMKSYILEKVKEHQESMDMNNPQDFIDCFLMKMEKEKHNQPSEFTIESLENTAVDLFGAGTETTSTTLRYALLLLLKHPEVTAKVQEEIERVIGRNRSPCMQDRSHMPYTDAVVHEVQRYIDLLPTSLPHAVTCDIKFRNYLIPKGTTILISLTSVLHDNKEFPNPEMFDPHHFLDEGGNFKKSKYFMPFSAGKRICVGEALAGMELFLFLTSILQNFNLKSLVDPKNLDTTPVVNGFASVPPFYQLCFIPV
CYP2C9 inh – blockers of cytochrome P450 2C9 activity – biochemical, luminescence, ADME assay, primary screen; inhibition, % at 5 µM; 96,000 tested, 20% active; CYP2C9 Supersomes, luciferin-H conversion; P11712;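 active means blocking of liver enzyme CYP2C9 beyond about 50% at 5 µM, limit read from the data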
* = called active by the depositor; · = no result shown.

SMILES	E-sel TNF inh	CYP2C19 activ	CYP2C19 inh	cytoskel mod	CYP2C9 activ	CYP2C9 inh
O=c1c2c3nc4ccccc4nc3n(/N=C/c3ccco3)c2ncn1CCC1=CCCCC1	·	0.5	55*	·	0.4	58*
c1ccc(Cn2nnc3c(N4CCCCCC4)ncnc32)cc1	·	0.6	36	8	0.3	71*
CCn1c(C)cc(/C=C2\SC(=O)N(CC(=O)Nc3ccc(C)c(C)c3)C2=O)c1C	-10	0.4	57*	-34	0.8	16
O=C(COC(=O)c1ccccc1NC(=O)c1ccco1)NCCC1=CCCCC1	-22	0.5	48	·	0.2	84*
CC1Cc2ccccc2N1C(=O)CCS(=O)(=O)c1cccs1 (stereo not drawn)	·	0.5	52*	·	0.8	23
COc1cc2c(cc1NC(=O)CC1SC(N3CCCC3)=NC1=O)oc1ccccc12 (stereo not drawn)	23	0.9	9	32	1	4
COc1cccc(C(c2nnnn2Cc2ccco2)N2CCN(c3cccc(C)c3C)CC2)c1OC (stereo not drawn)	5	0.4	56*	-6	0.3	70*
CC(C)Oc1ccc(C(CC(=O)O)n2cnnn2)cc1 (stereo not drawn)	-10	·	·	·	·	·
CCn1c(SCC(=O)NCc2ccc3c(c2)OCO3)nnc1-c1c[nH]c2ccccc12	7	·	·	-6	·	·
N=c1c2c3c(sc2ncn1Cc1ccccc1)CCCC3	7	·	·	·	·	·
O=C(COc1ccccc1)Nc1ccccc1N1CCCCC1	·	0.3	66*	0	0.2	78*
CC(C)NC(=O)c1cc2nc(-c3ccco3)cc(C(F)(F)F)n2n1	0	1	3	·	0.9	8
O=C(Nc1cccnc1)C(Cc1ccccc1)n1cccc1 (stereo not drawn)	·	0.7	30	-7	0.6	36
CCN(CC)C(=O)c1cc2c(=O)n3cccc(C)c3nc2n1C	-10	1.1	-6	-35	1.4	-38
Cc1cc(C)c(C#N)c(SCC(=O)N(C)C2CCCCC2)n1	9	0.7	25	-10	1.2	-23
O=C(CSc1cccc[n+]1[O-])Nc1cc2c(cc1Cl)C(=O)c1ccccc1C2=O	0	·	·	·	·	·
Cc1ccccc1C(=O)Oc1ccccc1C(=O)N1CCOCC1	-23	·	·	6	·	·
COc1cc(Nc2nc3ccccc3n3nnnc23)cc(OC)c1OC	·	0.7	32	-7	0.3	69*
COc1ccc(NC(=O)c2c(NC(=O)CNCc3ccco3)sc3c2CCC3)c(OC)c1	-20	0.2	77*	-3	0	97*
COc1ccc(C(=O)Nc2cccnc2)cc1OC	-30	·	·	3	·	·
O=S(=O)(NCCSc1nnnn1-c1ccccc1)c1cccs1	1	0	99*	5	0.9	6
CCCCNC(=O)c1onc(CSc2cccc(C)c2)c1C(=O)O	-13	0.9	10	26	0.2	76*
c1ccc(-n2ncc3c(N4CCCCC4)ncnc32)cc1	·	0.2	83*	-11	0.2	82*
Cc1ccc(S(=O)(=O)CC(=O)c2ccc(C(C)(C)C)cc2)cc1	-32	0.6	41	20	0.9	13
CCN(C(=O)CCc1nc(-c2ccc(OC)cc2)no1)c1cc(OC)ccc1OC	8	0.4	59*	6	0.3	75*
SMILES	E-sel TNF inh	CYP2C19 activ	CYP2C19 inh	cytoskel mod	CYP2C9 activ	CYP2C9 inh
CCNC(=O)CCS(=O)(=O)c1ccc2ccccc2c1	-3	·	·	12	·	·
COc1ccc(Cl)cc1N1C(=O)C2CCCN2C1c1cccc(F)c1 (stereo not drawn)	-7	0.5	54*	5	1.4	-37
C=CCN1C(=O)C(CC(=O)Nc2ccc(C)cc2)SC1=Nc1c(C)n(C)n(-c2ccccc2)c1=O (stereo not drawn)	·	0.4	62*	8	0.3	66*
CCN(c1ccccc1)S(=O)(=O)c1cnc[nH]1	-6	0	98*	·	0	100*
CCOc1c(Cl)cc(C(=O)Nc2ccccc2C(=O)O)cc1Cl	-21	1.1	-5	-2	0.4	59*
Cc1cc(C)cc(-n2nnc(C(=O)NCc3ccccc3Cl)c2N)c1	-5	0.9	8	-36	2.8*	-176
COC(=O)COc1ccc(S(=O)(=O)Nc2ccc3c(c2)OCO3)cc1	-30	0	99*	-2	0.1	93*
Cc1ccc(C(=O)N(Cc2nc(-c3ccc(C)cc3)no2)C(C)C)cc1	·	0.9	12	-10	0.9	6
CC(=O)Oc1ccc2ccccc2c1C(NC(=O)Cc1ccccc1)c1ccccc1 (stereo not drawn)	-83	0.4	61*	-19	0.3	67*
Cc1cc(Cl)ccc1OCC(=O)NC1CCCC1	-7	0	98*	12	0.3	67*
O=S(=O)(c1cc(Cl)ccc1Cl)N1CCCCC1	3	0.4	65*	-25	3.3*	-229
C=C(Cl)COc1ccc2c(CCC)cc(=O)oc2c1	12	0.8	23	-17	0.7	27
O=C(Cc1ccccc1)N1CCN(C(=O)c2cccs2)CC1	-20	0.2	81*	-12	0.8	23
CN(C)c1ccc(C(c2nnnn2C(C)(C)C)N2CCc3ccccc3C2)cc1 (stereo not drawn)	-1	0.4	58*	·	0.9	13
CCCCNC(=O)NS(=O)(=O)c1ccc(NS(=O)(=O)c2ccccc2)cc1	·	1	-2	-22	0.4	55*
COc1ccccc1/C=C(/C(=O)OCC(=O)Nc1ccccc1C)c1ccccc1	11	·	·	·	·	·
Cc1ccc(N2Cc3ccccc3OC(C)C2=O)cc1 (stereo not drawn)	-2	0	100*	14	0.2	85*
CCN(CC)S(=O)(=O)c1cc(NC(=O)C(=O)c2c(-c3ccccc3)cc3ccccn23)ccc1C	11	0.6	43	17	0.5	54*
CC(CCc1ccccc1)NCc1ccncc1 (stereo not drawn)	-61	0	96*	13	0.2	83*
CCOC(=O)C1CCCN(Cc2c(Cl)cccc2Cl)C1 (stereo not drawn)	6	0.6	41	12	0.8	24
Cc1csc(N(C(=O)c2ccc(S(=O)(=O)N(C)C)cc2)c2ccccc2)n1	-2	1.1	-10	-10	1	2
O=C(/C=C/c1ccccc1)C1C(=O)c2ccccc2C1=O	-7	·	·	·	·	·
Cc1[nH]n(-c2cccc(Cl)c2)c(=O)c1C=NCC(C)C	0	·	·	·	·	·
